According to the supplement of paper PMC9262897, “Low-cost anti-mycobacterial drug discovery using engineered E. coli” (Nature Communications, 2022):
Where a name gives a salt, the structure may show the parent alone. ± gives the standard deviation of the averaged measurements.

Tested on: E. coli TESEC Mtb Alr
Experiment: growth (OD600 after 10 h); higher = more growth (less inhibition)
Conditions: compound 0.1 mM
Description: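 TESEC Mtb Alr E. coli, or the Alr+ wild-type control, in 384-well plates with Prestwick library compounds at 0.1 mM and 1% DMSO, across arabinose induction levels of 1E3 to 1E7 nM. Growth is read as OD600 after 10 h at 37 °C in triplicate biological replicates.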

[1] = arabinose 1000 nM, raw OD600 reference: median of DMSO wells 0.294, cell-free background 0.041
[2] = arabinose 10000 nM, raw OD600 reference: median of DMSO wells 0.264, cell-free background 0.041
[3] = arabinose 100000 nM, raw OD600 reference: median of DMSO wells 0.201, cell-free background 0.041
[4] = arabinose 1000000 nM, raw OD600 reference: median of DMSO wells 0.193, cell-free background 0.041
[5] = arabinose 10000000 nM, raw OD600 reference: median of DMSO wells 0.146, cell-free background 0.041

Row | Structure (SMILES) | growth [1] | growth [2] | growth [3] | growth [4] | growth [5]
1 | Oc1ccc2c3c1O[C@H]1[C@@H](O)CC[C@@]4(O)[C@@H](C2)N(CC2CCC2)CC[C@]314 [Nalbuphine hydrochloride] | 0.262 ± 0.028 | 0.2664 ± 0.0015 | 0.183 ± 0.024 | 0.1753 ± 0.0013 | 0.135 ± 0.0094
2 | CC[N+]1(C)CCCC(OC(=O)C(O)(c2ccccc2)c2ccccc2)C1 (stereo not given) [Pipenzolate bromide] | 0.284 ± 0.014 | 0.258 ± 0.012 | 0.169 ± 0.0056 | 0.186 ± 0.0047 | 0.133 ± 0.0034
3 | CC(=O)NC1CCSC1=O (racemic) [N-Acetyl-DL-homocysteine Thiolactone] | 0.312 ± 0.021 | 0.2598 ± 0.0021 | 0.222 ± 0.031 | 0.185 ± 0.005 | 0.144 ± 0.0094
4 | CN1[C@@H]2CC[C@H]1C[C@@H](OC(=O)[C@H](CO)c1ccccc1)C2 [Hyoscyamine (L)] | 0.293 ± 0.024 | 0.272 ± 0.0055 | 0.23 ± 0.011 | 0.176 ± 0.005 | 0.158 ± 0.011
5 | COc1ccc(OC)c(C(O)C(C)N)c1 (stereo not given) [Methoxamine hydrochloride] | 0.292 ± 0.0063 | 0.27 ± 0.005 | 0.212 ± 0.024 | 0.187 ± 0.003 | 0.148 ± 0.0068
6 | C=CC[C@]1(O)CC[C@H]2[C@@H]3CCC4=CC(=O)CCC4=C3C=C[C@@]21C [Altrenogest] | 0.16 ± 0.0073 | 0.167 ± 0.0079 | 0.144 ± 0.0049 | 0.0767 ± 0.0035 | 0.118 ± 0.005
7 | c1ccc2nc(N3CCNCC3)ccc2c1 [Quipazine dimaleate salt] | 0.298 ± 0.016 | 0.25 ± 0.0049 | 0.212 ± 0.04 | 0.177 ± 0.0045 | 0.148 ± 0.0043
8 | CCCC(C)(COC(N)=O)COC(=O)NC(C)C (stereo not given) [Carisoprodol] | 0.287 ± 0.011 | 0.283 ± 0.0077 | 0.211 ± 0.014 | 0.198 ± 0.0098 | 0.142 ± 0.0024
